Experimental findings from ChEMBL document CHEMBL4513141, “CO-ADD screening of NIH (USA) - Clinical Collection” (2021) are described below.

Results with a measured potency or affinity are listed apart.

For this assay, the system named is Escherichia coli. The settings on record: Concentration 20 uM; ASSAY_TEST Inhibition of Bacterial Growth; detection method Absorption (OD600); MEDIA CAMHB; plate type 384well; NBS; CORNING #3640; time 18 hr.
On to `CC(=O)O[C@@]12CO[C@@H]1C[C@H](O)[C@@]1(C)C(=O)[C@H](O)C3=C(C)[C@@H](OC(=O)[C@H](O)[C@@H](NC(=O)OC(C)(C)C)c4ccccc4)C[C@](O)([C@@H](OC(=O)c4ccccc4)[C@H]21)C3(C)C`, for which the Inhibition was found to be 3.46%.
As for `c1ccc2[nH]c(-c3cscn3)nc2c1` [THIABENDAZOLE], the figure is 1.68%; as for `Cc1cnc(NC(=O)C2=C(O)c3ccccc3S(=O)(=O)N2C)s1` [MELOXICAM], 7.37%; as for `CCS(=O)(=O)CCn1c([N+](=O)[O-])cnc1C` [TINIDAZOLE], -5.72%.
The value for `C[C@]12CC[C@@H]3c4ccc(OS(=O)(=O)[O-])cc4CC[C@H]3[C@@H]1CCC2=O.[Na+]` [ESTRONE SODIUM SULFATE] was 6.3%; that for `COc1cc(C(=O)NS(=O)(=O)c2ccccc2C)ccc1Cc1cn(C)c2ccc(NC(=O)OC3CCCC3)cc12` [ZAFIRLUKAST] was 4.93%; that for `Sc1ncnc2nc[nH]c12` [MERCAPTOPURINE ANHYDROUS] was 6.85%.
Consider `COC(=O)CCc1ccc(OCC(O)CNC(C)C)cc1.Cl` (configuration not stated) [ESMOLOL HYDROCHLORIDE], for which the Inhibition is listed as -0.36%.
As for `NC(=O)N1c2ccccc2CC(=O)c2ccccc21` [OXCARBAZEPINE], the figure is -1.4%; as for `COc1cc(C)nc(-n2nc(C)cc2OC)n1` [EPIRIZOLE], -0.13%; as for `C[C@H](N[C@@H](CCc1ccccc1)C(=O)O)C(=O)N1CCC[C@H]1C(=O)O` [ENALAPRILAT ANHYDROUS], 7.09%.
As for `CC(C)NCC(O)c1cc(O)cc(O)c1` (configuration not stated) [METAPROTERENOL], the figure is -6.08%; as for `CC1(C)C[C@@H]1C(=O)N/C(=C\CCCCSC[C@H](N)C(=O)O)C(=O)[O-].[Na+]` [CILASTATIN SODIUM], -0.62%.
As to `O=c1[nH]c(=O)n(C2CCCO2)cc1F` (configuration not stated) [TEGAFUR], the Inhibition was determined as 8.41%.
Turning to `COc1cc2nc(N3CCN(C(=O)C4COc5ccccc5O4)CC3)nc(N)c2cc1OC` (configuration not stated) [DOXAZOSIN], the Inhibition was 5.29%.
In the case of `Cl.O.O=C(c1ccc(F)cc1)C1CCN(CCn2c(=S)[nH]c3ccccc3c2=O)CC1`, the Inhibition is recorded as 1.4%.
With `Cc1ccsc1C(=CCCN1CCC[C@@H](C(=O)O)C1)c1sccc1C.Cl` [TIAGABINE HYDROCHLORIDE], the Inhibition is listed as -1.1%.
Turning to `O=C1CCc2ccc(OCCCCN3CCN(c4cccc(Cl)c4Cl)CC3)cc2N1` [ARIPIPRAZOLE], the Inhibition is recorded as 1.89%.
Regarding `NC(=O)N1c2ccccc2C=Cc2ccccc21` [CARBAMAZEPINE], the Inhibition was -3.33%.
As for `CC(C)Oc1ccc2c(=O)c(-c3ccccc3)coc2c1` [IPRIFLAVONE], the Inhibition is 5.9%.
As to `CC[C@H]1OC(=O)[C@H](C)C(=O)[C@H](C)[C@@H](O[C@@H]2O[C@H](C)C[C@H](N(C)C)[C@H]2O)[C@](C)(OC)C[C@@H](C)C(=O)[C@H](C)[C@@H]2N(CCCCn3cnc(-c4cccnc4)c3)C(=O)O[C@@]21C`, the Inhibition stood at 4.81%.
The value for `CC(CCc1ccccc1)NCC(O)c1ccc(O)c(C(N)=O)c1.Cl` (configuration not stated) [LABETALOL HYDROCHLORIDE] was 1.62%.
The value for `CC(C)(C)NC(=O)[C@H]1CC[C@H]2[C@@H]3CC[C@H]4NC(=O)C=C[C@]4(C)[C@H]3CC[C@]12C` [FINASTERIDE] was -5.85%; that for `CC[C@]1(O)C[C@@H]2CN(CCc3c([nH]c4ccccc34)[C@@](C(=O)OC)(c3cc4c(cc3OC)N(C)[C@H]3[C@@](O)(C(N)=O)[C@H](O)[C@]5(CC)C=CCN6CC[C@]43[C@@H]65)C2)C1.O=S(=O)(O)O` [VINDESINE SULFATE] was 3.57%.
The value for `Cc1onc(-c2ccccc2)c1-c1ccc(S(N)(=O)=O)cc1` [VALDECOXIB] was 4.49%; that for `C[C@]12C=CC(=O)C=C1CC[C@@H]1[C@@H]2[C@@H](O)C[C@@]2(C)[C@H]1CC[C@]2(O)C(=O)COC(=O)CCC(=O)[O-].[Na+]` [PREDNISOLONE SODIUM SUCCINATE] was 1.73%; that for `COc1cc(N)c(Cl)cc1C(=O)N[C@@H]1CCN(CCCOc2ccc(F)cc2)C[C@@H]1OC.O` [(R,S)-CISAPRIDE MONOHYDRATE] was 2.71%.
